ChEMBL document CHEMBL3433997, “St. Jude Leishmania screening dataset” (2016)

The compounds below were run against Glucose transporter (Leishmania mexicana) (UniProt O61059) (assay: ST_JUDE_LEISH: Cytotoxicity at 2uM final concentration against transgenic Leishmania Mexicana promastigotes LmGT2 that are glucose transport deficient and complemented with the L. Mexicana glucose transporter 2. Activity is measured by DNA content using SYBR green in vitro).
Type: functional

SMILES	inhibition [%]
O=C(Nc1cccc(CN2CCCN(Cc3ccc4c(c3)OCO4)CC2)c1)c1ccc2ccccc2c1	-7.63
CN(C)CCNC(=O)c1cc2c(-c3ccc(Cl)cc3)nn(C)c2s1	1.3
CCc1nc(N)nc(N)c1-c1ccc(F)c(F)c1	3.74
CCN(CC)CCNc1ccnc2c3ccccc3n(C)c12	-0.19
CC(=O)Oc1c(C2CCN(CCCCNC(=O)c3ccc(NC(=O)c4ccc(Cl)cc4)cc3)CC2)ccc2c1CCCC2	3.9
O=C(NCc1ccc(F)cc1)Nc1cccc(-c2ccc(-c3nc4ccccc4[nH]3)cc2)c1	-0.44
O=C(Nc1cc(Cl)ccc1O)c1cnn2c(C(F)(F)F)cc(-c3cccs3)nc12	3.63
O=C(Nc1ccc(-c2ccccc2)s1)N[C@H]1CCN(Cc2ccc(OCCCN3CCCCC3)cc2)C1	2.81
CCCc1ccc(NC(=O)c2cccc(CN3CCCN(Cc4cccc(C#N)c4)CC3)c2)cc1	1.95
Cc1nnsc1C(=O)Nc1cccc(-c2ccc(-c3nc4ccccc4[nH]3)cc2)c1	4.11
O=C(NCCCCN1CCC(c2ccc3c(c2OCCOCCO)CCCC3)CC1)c1ccc(-c2ccc(C(F)(F)F)cc2)cc1	0.76
COc1ccc(C(=O)NCCCCN2CCC(c3ccc4c(c3OC)CCCC4)CC2)cc1-c1ccc(C(F)(F)F)cc1	-1.69
CS(=O)(=O)c1ccc(-c2cnc(N)c(-c3cccc(O)c3)c2)cc1	6.07
Cc1noc(C)c1-c1cccc(CNCc2cccc(-c3ccc(-c4nc5cccc(C)c5[nH]4)cc3)c2)c1	0.96
COC(=O)C(c1ccc(NC(=O)[C@H](CC(C)C)NC(=O)OC(C)(C)C)cc1)c1ccc(NC(=O)[C@H](CC(C)C)NC(=O)OC(C)(C)C)cc1	0.27
Cc1ccccc1C1CCN(c2ccc(C(=O)Nc3ccc(F)cc3)cn2)CC1	5.56
FC(F)(F)c1ccc(-c2cncc(-c3ccc(C(F)(F)F)cc3)n2)cc1	-1.64
COc1c(C2CCN(CCCCNC(=O)c3ccc(-c4ccc(Cl)cc4)cn3)CC2)ccc2c1CCCC2	-2.15
CCOc1ccc(NC(=O)c2cn3nc(-c4ccc(OCC)cc4)cc3nc2C2CCNCC2)cc1	3.37
Cc1ccc(NC(=O)Nc2ccc(S(=O)(=O)c3ccc(NC(=O)Nc4ccc(C)c(Cl)c4)cc3)cc2)cc1Cl	1.78

SMILES	inhibition [%]
O=C(Nc1cccc(-c2ccc(-c3nc4cc(F)ccc4[nH]3)cc2)c1)c1csnn1	11.1
COc1ccc(CN(C)CCCc2ccc(NC(=O)c3cc4ccccc4[nH]3)cc2)cc1OC	0.23
COc1ccccc1C1CC(c2ccccc2)=NN1C(=O)c1ccccc1 (stereo not given)	-0.28
CC(C)(C)c1ccc(S(=O)(=O)Nc2cc(Cl)ccc2Cn2ccc(N3CCNCC3)nc2=O)cc1	-1.02
COc1ccc(CNCc2ccccc2)cc1-c1ccc(OC)c(S(=O)(=O)NCCN2CCCC2)c1	3.45
COc1cccc2c1CCN(CCN1CCC(CNC(=O)c3ccc(-c4ccc(C#N)cc4)cc3)CC1)C2	1.38
CC(C)C(=O)NC(Nc1ccc([N+](=O)[O-])cc1)C(Cl)(Cl)Cl (stereo not given)	1.48
CC(Cc1ccc(OCCN2CCN(c3cccc(Cl)c3)CC2)cc1)NCC(O)c1cccc(Cl)c1 (stereo not given)	1.82
COc1ccc(CN2CCCN(Cc3cccc(NC(=O)c4ccc5ccccc5c4)c3)CC2)cc1	6.07
Cc1cccc2nc(-c3ccc(-c4ccc(NC(=O)C5CCN(C)CC5)cc4)cc3)[nH]c12	1.38
Cc1cc(-c2ccc(NC(=O)N3CCc4cc(Br)c(N5CCN(C)CC5)cc43)cc2)ccc1C#N	8.55
O=C(/C=C/c1ccc(Cl)c(Cl)c1)NCCCCCN1CCC(CCNC(=O)c2snnc2-c2ccccc2)CC1	-0.16
COc1ccccc1-n1ccnc1SCC(=O)Nc1cccc(C(F)(F)F)c1	2.6
COc1ccc(-c2cccc(NC(=O)c3ccc(Cl)cc3)c2)cc1CN1CCC(O)CC1	1.8
O=c1cc(NCCCNCc2ccc(C(F)(F)F)s2)[nH]c2ccccc12	0.9
Cc1cc(F)ccc1[C@H]1C[C@H](N2CCOCC2)CCN1C(=O)N(C)[C@@H](C)c1cc(C(F)(F)F)cc(C(F)(F)F)c1	-0.74
CCCCCCN1CCC(NCc2ccc(Cl)cc2)CC1	4.28
COc1cc2nc(N3CCC(CNC(=O)c4ccc(-c5ccc(C(=O)N(C)C)cc5OCCN(C)C)cc4)CC3)nc(N)c2cc1OC	0.37
CCC(C)NC(=O)CN1CN(c2ccccc2)C2(CCN(C(=O)c3ccc4ccccc4c3)CC2)C1=O (stereo not given)	-0.96
Cc1ccc(Nc2nc(N/N=C/c3ccccc3[N+](=O)[O-])nc(Nc3ccc([N+](=O)[O-])cc3)n2)cc1C	5.3
